Structures are written as SMILES. Records with an inconclusive call do not appear. The source made the active and inactive calls. Unless noted, calls come from the whole dose curve; as a rule, active = well fitted curve in the direction sought with a large enough effect; inconclusive = small, poorly fitted or top-dose-only effect, or another doubt; inactive = no such curve, though single readings can be large; an effect the other way counts as inactive or inconclusive.

Assay [1] deals with Aldehyde dehydrogenase, mitochondrial (Homo sapiens) (UniProt P05091). Nature of the assay: qHTS for Inhibitors of the Aldehyde Dehydrogenase Family (ALDH2) Confirmatory screens (AID 2061303; active = well fitted inhibition curve with a large enough effect; title and protocol of this record describe different tests; note: nearly all actives have a fitted effect of over 45% in size; note: potency is the fitted concentration of half-maximal effect; for activity change, negative = inhibition: % is set by controls: 0 for no effect and ±100 for the full control effect). Background: qHTS replaces the single test concentration by a dilution series.
Assay [2] in a line: qHTS for Inhibitors of the Aldehyde Dehydrogenase Family (ALDH1A2, ALDH1A3, ALDH2, ALDH3A1) (AID 2061307). For Potency: test system not described further here; potency is the fitted concentration of half-maximal effect. For activity change, negative = inhibition: % is set by controls: 0 for no effect and ±100 for the full control effect. Note: nearly all actives have a fitted effect of over 50% in size.
Assay [3] deals with Aldehyde dehydrogenase, mitochondrial (Homo sapiens) (UniProt P05091). The assay is described as follows: qHTS for Inhibitors of the Aldehyde Dehydrogenase Family (ALDH2) Primary screen (AID 2061308).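 For activity change, negative = inhibition: plate controls were vehicle for no effect and reference inhibitor for full effect.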 Note: nearly all actives have a fitted effect of over 55% in size. Note: potency is the fitted concentration of half-maximal effect.
The target in assay [4] is Retinaldehyde dehydrogenase 3 (Homo sapiens) (UniProt P47895). Nature of the assay: qHTS for Inhibitors of the Aldehyde Dehydrogenase Family (ALDH1A3) Confirmatory screens (AID 2061311). For activity change, negative = inhibition: % is set by controls: 0 for no effect and ±100 for the full control effect. Note: nearly all actives have a fitted effect of over 60% in size. Note: potency is the fitted concentration of half-maximal effect.
Assay [5] deals with Retinal dehydrogenase 2 (Homo sapiens) (UniProt O94788). The assay is described as follows: qHTS for Inhibitors of the Aldehyde Dehydrogenase Family (ALDH1A2) Confirmation screens (AID 2061314). Note: nearly all actives have a fitted effect of over 65% in size. Note: potency is the fitted concentration of half-maximal effect.
For assay [6], the target named is Retinaldehyde dehydrogenase 3 (Homo sapiens) (UniProt P47895). Nature of the assay: qHTS for Inhibitors of the Aldehyde Dehydrogenase Family (ALDH1A3) Primary screen (AID 2061315).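 Note: plate controls were DMSO vehicle for no effect and reference inhibitor for full effect.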
For assay [7], the target named is Aldehyde dehydrogenase 1A1 (Homo sapiens) (UniProt P00352). Nature of the assay: qHTS for Inhibitors of the Aldehyde Dehydrogenase Family (ALDH1A1) Confirmatory screens (AID 2061316). For activity change, negative = inhibition: % is set by controls: 0 for no effect and ±100 for the full control effect. Note: nearly all actives have a fitted effect of over 65% in size. Note: potency is the fitted concentration of half-maximal effect.

`O=C1CCCC2=C1C(c1cccnc1Cl)N=C(Nc1nc3ccccc3o1)N2` (centres undefined): the Potency result in assay [1], in assay [2], in assay [3], in assay [4] and in assay [6] was “inactive” in each case. The Potency in assay [5] was 22.5 µM (active).
Turning to `Cc1nc2ccccn2c1P(=O)(c1ccccc1)c1ccccc1`, the Potency entry in assay [1], in assay [2], in assay [3], in assay [4], in assay [5] and in assay [6] was “inactive” each time. Moreover, the Potency entry in assay [7] was “inactive”.
As to `NC(=O)c1ccc(C[C@H](C(=O)O)N2C(=O)c3ccc(C(=O)O)cc3C2=O)cc1`, the Potency entry in assay [1], in assay [2], in assay [3], in assay [4], in assay [5] and in assay [6] was “inactive” in each case. Moreover, the Potency entry in assay [7] is “inactive”.
With `Nc1nnc(-c2ccc3ccccc3c2)o1`, the Potency entry in assay [1], in assay [2], in assay [3], in assay [4], in assay [5] and in assay [6] was “inactive” in each case. For the same compound, the Potency result in assay [7] is “inactive”.
Consider `CC(C)(C)c1ccc(C[C@H](C(=O)O)N2C(=O)c3ccc(C(=O)O)cc3C2=O)cc1`, for which the Potency entry in assay [1], in assay [2], in assay [3], in assay [4], in assay [5] and in assay [6] was “inactive” throughout. For the same compound, the Potency result in assay [7] is “inactive”.
Regarding `N#Cc1nc(NCCO)nc(Nc2ccccc2)n1`, the Potency entry in assay [1], in assay [2], in assay [3], in assay [4], in assay [5] and in assay [6] was “inactive” in each case. The Potency entry in assay [7] is “inactive”.
In the case of `O=C1NC(=O)/C(=C/c2cccn2-c2ccc(P(O)O)cc2)N1`, the Potency entry in assay [1], in assay [2], in assay [3], in assay [4], in assay [5] and in assay [6] was “inactive” throughout. The Potency result in assay [7] was “inactive”.
With `CCc1nn2c(=O)cc(-c3ccncc3)nc2s1`, the Potency entry in assay [1], in assay [2], in assay [3], in assay [4], in assay [6] and in assay [7] was “inactive” in each case. In assay [5], the Potency was 25.2 µM (active).
For the compound `c1cncc(-c2ccc(CNc3nc(C4CCCC4)nc4ccccc34)cc2)c1`, the Potency entry in assay [1], in assay [2], in assay [3], in assay [5], in assay [6] and in assay [7] was “inactive” throughout. Also, the Potency in assay [4] was 11.3 µM (active).
`COc1ccc(C[C@@H](NS(=O)(=O)c2ccc(C(=O)O)cc2)C(=O)O)cc1`: the Potency entry in assay [1], in assay [2], in assay [3], in assay [4], in assay [5] and in assay [6] was “inactive” each time. In addition, the Potency result in assay [7] is “inactive”.
Regarding `Cc1ccc(C[C@@H](NS(=O)(=O)c2ccc(C(=O)O)cc2)C(=O)O)cc1`, the Potency result in assay [1], in assay [2], in assay [3], in assay [4], in assay [5] and in assay [6] was “inactive” throughout. Besides, in assay [7], the Potency result was “inactive”.
Regarding `C=CCNc1oc(-c2cccs2)nc1C#N`, the Potency entry in assay [1], in assay [2], in assay [3], in assay [4], in assay [5] and in assay [6] was “inactive” in each case. In addition, in assay [7], the Potency result was “inactive”.
As to `COc1ccc(C2=Nn3c(nnc3-c3cc(OC)ccc3OC)SC2)c(OC)c1`, the Potency entry in assay [1], in assay [3], in assay [4], in assay [5] and in assay [6] was “inactive” each time. The Potency in assay [2] was 17.9 µM (active); in assay [7], 6.34 µM (active).
On to `O=C(O)c1n[nH]c2c1C[C@H]1C[C@@H]21`, for which the Potency entry in assay [1], in assay [2], in assay [3], in assay [4], in assay [5] and in assay [6] was “inactive” in each case. The Potency entry in assay [7] is “inactive”.
Consider `COc1ccc(C2=Nn3c(nnc3-c3cccc(OC)c3)SC2)cc1`, for which the Potency entry in assay [1], in assay [3], in assay [4], in assay [5], in assay [6] and in assay [7] was “inactive” each time. In addition, the Potency in assay [2] was 12.7 µM (active).
On to `O=C1[C@@H]2[C@H]3CC[C@H](C3)[C@@H]2C(=O)N1CCCCN1CCN(c2ncccn2)CC1`, for which the Potency result in assay [1], in assay [2], in assay [3], in assay [5] and in assay [6] was “inactive” throughout. Further, the activity change, negative = inhibition in assay [4] is -14.2% [at 0.022 µM] (inactive). The Potency in assay [7] is 2.52 µM (active).
Regarding `Cc1ccc2nc3sc(C(=O)NCc4ccco4)cc3cc2c1`, the Potency in assay [1] was 12.7 µM (active); in assay [2], 11.3 µM (active); in assay [4], 10.1 µM (active); in assay [5], 7.12 µM (active); in assay [7] it was 7.12 µM (active). Besides, the Potency entry in assay [3] and in assay [6] was “inactive” throughout.
On to `COC(=O)c1ccc2c(c1)S(=O)(=O)N=C2Sc1cc(C)ccc1C`, for which the Potency entry in assay [1], in assay [2], in assay [3], in assay [4], in assay [6] and in assay [7] was “inactive” in each case. In assay [5], the Potency is 14.2 µM (active).
Take `Cc1nc(C)c(-c2ccc3ncnc(NCc4ncc[nH]4)c3c2)s1`: the Potency result in assay [1], in assay [2], in assay [3], in assay [4], in assay [5] and in assay [6] was “inactive” in each case. The Potency result in assay [7] was “inactive”.
In the case of `CCOC(=O)c1cccc(-n2cnc(/C=C3\NC(=O)N(CC(=O)O)C3=O)c2)c1`, the Potency entry in assay [1], in assay [2], in assay [3], in assay [4], in assay [5] and in assay [6] was “inactive” in each case. In assay [7], the Potency entry is “inactive”.
With `CC(=O)Nc1ccc(S(=O)(=O)N2CCN(S(=O)(=O)c3ccc4c(c3)OCCO4)CC2)cc1`, the Potency result in assay [1], in assay [2], in assay [3], in assay [4], in assay [5] and in assay [6] was “inactive” throughout. The Potency result in assay [7] is “inactive”.
For the compound `N[C@@H](CCC(=O)O)C(=O)Nc1ccc(Cl)cc1C(=O)c1ccc[nH]1`, the Potency entry in assay [1], in assay [2], in assay [3], in assay [4], in assay [5] and in assay [6] was “inactive” in each case. The Potency entry in assay [7] is “inactive”.
Regarding `N#CSc1cc(SC#N)c(N)nc1N`, the Potency in assay [1] was 14.1 µM (active); in assay [2], 5.62 µM (active); in assay [3], 3.55 µM (active); in assay [4] it was 10.1 µM (active); in assay [5], 1.79 µM (active); in assay [7], 0.896 µM (active). Moreover, the Potency entry in assay [6] was “inactive”.
Consider `O=C(C1CCN(c2nc(-c3ccc(Br)cc3)cs2)CC1)N1CCOCC1`, for which the Potency entry in assay [1], in assay [3], in assay [4], in assay [5], in assay [6] and in assay [7] was “inactive” in each case. In addition, the Potency in assay [2] is 11.3 µM (active).
`CC(C)(C)c1ccc(SC2=NS(=O)(=O)c3ccccc32)cc1`: the Potency entry in assay [1], in assay [2], in assay [3], in assay [4], in assay [6] and in assay [7] was “inactive” throughout. For the same compound, the Potency in assay [5] is 12.7 µM (active).
For `O=S1(=O)N=C(Oc2ccccc2)c2ccccc21`, the Potency entry in assay [1], in assay [2], in assay [3], in assay [5], in assay [6] and in assay [7] was “inactive” throughout. Moreover, in assay [4], the activity change, negative = inhibition is -14.1% [at 0.022 µM] (inactive).
On to `FC(F)(F)c1ccccc1-c1nc(NCc2ccc(-c3cccnc3)cc2)c2ccccc2n1`, for which the Potency result in assay [1], in assay [2], in assay [3], in assay [5] and in assay [6] was “inactive” each time. Further, the Potency in assay [4] was 10.1 µM (active).
As to `CCOc1ccccc1-c1nnc2n1N=C(c1ccc(OC)cc1)CS2`, the Potency result in assay [1], in assay [3], in assay [4], in assay [5] and in assay [6] was “inactive” in each case. For the same compound, the Potency in assay [2] was 7.94 µM (active); in assay [7], 17.9 µM (active).

Values taken from PubChem BioAssay (NCATS).
